This passage reports AC50 and outcome results from PubChem BioAssay AID2284368 (EPA ToxCast).

SMILES strings stand for the structures. Results filed as inconclusive are left out. Activity calls are given as the source filed them. Rule for the calls: active = hit-call score of the fitted dose curve at least 0.9, where 1 is the maximum; inconclusive = response in the unintended direction; inactive = score below 0.9.

Sequence of Estrogen receptor (Homo sapiens) (P03372 whole entry, looked up): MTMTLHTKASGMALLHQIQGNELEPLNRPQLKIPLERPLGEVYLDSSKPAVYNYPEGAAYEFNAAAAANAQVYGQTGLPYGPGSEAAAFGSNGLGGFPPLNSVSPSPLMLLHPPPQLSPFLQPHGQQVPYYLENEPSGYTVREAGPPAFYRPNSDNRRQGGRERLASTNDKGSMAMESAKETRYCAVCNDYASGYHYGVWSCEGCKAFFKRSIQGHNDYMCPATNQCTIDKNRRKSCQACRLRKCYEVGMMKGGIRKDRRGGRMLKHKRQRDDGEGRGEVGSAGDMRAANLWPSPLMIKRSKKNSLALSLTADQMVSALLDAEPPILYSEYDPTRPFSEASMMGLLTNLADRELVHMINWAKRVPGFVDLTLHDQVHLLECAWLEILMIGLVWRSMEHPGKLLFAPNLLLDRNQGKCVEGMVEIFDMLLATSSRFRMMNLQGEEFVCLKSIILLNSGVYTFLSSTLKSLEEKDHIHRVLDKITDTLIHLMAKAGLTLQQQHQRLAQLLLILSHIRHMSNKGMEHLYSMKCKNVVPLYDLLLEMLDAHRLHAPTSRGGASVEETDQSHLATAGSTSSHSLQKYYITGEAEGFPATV

For the test, the target named is Estrogen receptor (Homo sapiens) (UniProt P03372). As to the kind of experiment: ATG_hERa_EcoTox2: Attagene TRANS-FACTORIAL EcoTox-2 HepG2 Assay for human Estrogen Receptor (ER). The protocol:
ATG_EcoTox2 is a cell-based, multiplexed assay created by modifying the existing Attagene TRANS-FACTORIAL system to include a panel of nuclear receptors from some or all the following species: human (Homo sapiens), african clawed frog (Xenopus laevis), rainbow trout (Oncorhynchus mykiss), japanese medaka (Oryzias latipes), and zebrafish (Danio rerio). The ECOTOX2-FACTORIAL format uses HepG2, a human liver cell line, with measurements taken at 24 hours after chemical dosing in a 24-well plate. ATG_hERa_EcoTox2 is one of 29 assay components measured or calculated from the ATG_EcoTox2 assay. It is designed to make measurements of mRNA induction, a form of inducible reporter, as detected with fluorescence intensity signals by Reverse transcription polymerase chain reaction (RT-PCR) and Capillary electrophoresis technology.The assay endpoint ATG_hERa_EcoTox2 was analyzed in the positive analysis fitting direction relative to DMSO as the negative control and baseline of activity. Using a type of inducible reporter, measures of mRNA for gain-of-signal activity can be used to understand the reporter gene at the transcription factor-level as they relate to the gene ER. Furthermore, this assay endpoint can be referred to as a primary readout, because this assay has produced multiple assay endpoints where this one serves a reporter gene function. To generalize the intended target to other relatable targets, this assay endpoint is annotated to the nuclear receptor intended target family, where the subfamily is steroidal.
Human liver HepG2 cells are transiently transfected with multiple reporter transcription units (MRTUs) in 6-well plates using FuGene 6 reagent (Roche; 3 ml FuGene/1 mg DNA). The MRTU constructs are regulated by a cis-regulating element (promoter). Each RTU expresses a GAL4-UAS that regulates the transcription of a nearby target reporter gene sequence. A major difference between the CIS and TRANS system is that in CIS activities of endogenous TFs are measured, whereas the TRANS assay evaluates changes in activities of exogenous, chimeric NR-Gal4 proteins. […] At the end of 24 hour incubation, total RNA was isolated using TriZol reagent (Invitrogen). The isolated RNA is then reverse-transcribed using oligo(dT) primer and Mo-MLV reverse transcriptase (Invitrogen) with DNAse I (Ambion) treatment for 30 min. The one-tenth of the produced cDNA was amplified by PCR using Taq DNA polymerase (Invitrogen) and two reporter sequence-specific primers. […] The fragments were purified using Qiaquick PCR columns (Qiagen), analyzed on an ABI 3130xL genetic analyzer (Applied Biosystems) with peak positions identified by using a set of X-rhodamine (ROX)-labeled MapMarker1000 molecular weight standards (BioVentures). […]
As for `O=S(=O)(O)C(F)(F)C(F)(F)C(F)(F)C(F)(F)C(F)(F)C(F)(F)F`, the half-maximal activity concentration (AC50) (as a rule, the midpoint of the concentration-response curve, whichever way the signal moves) was 50 µM (active).
On to `[Cl][Sn]([c]1ccccc1)([c]1ccccc1)[c]1ccccc1`, for which the compound was called inactive.
The same measure, in the same setting: the value for `CCCCOCN(C(=O)CCl)c1c(CC)cccc1CC` was “inactive”.
As for `O=P(Oc1ccccc1)(Oc1ccccc1)Oc1ccccc1`, the AC50 is 3.41 µM (active).
